Data taken from PubChem BioAssay (Tox21).
Results filed as inconclusive are left out. Values without a mark were called inactive. Calls come from the whole dose curve; as a rule, active = well fitted inhibition curve with a large enough effect in the repeat runs; inconclusive = weak or mixed curves, or effect the other way; inactive = no such curve, though single readings can be large or run the other way. Where a SMILES comes first, the peptide text is derived from it.

experiment: qHTS assay to identify small molecule antagonists of the retinoic acid receptor (RAR) signaling pathway (AID 1159552; note: nearly all actives have a fitted effect of over 50% in size); settings: C3RL4 RARE luciferase reporter, retinol-stimulated, 6 h; series mostly up to 92.4 µM; activity, negative = inhibition: at the top concentration
Description: National Center for Advancing Translational Sciences [NCATS]
NIH Chemical Genomics Center [NCGC]
U.S. Environmental Protection Agency [EPA]
National Institutes of Environmental Health Sciences [NIEHS]
National Toxicology Program [NTP]
U.S. Food and Drug Administration [FDA]
All-trans Retinoic acid (atRA) is the potent natural metabolite of retinol and plays an important role in normal embryonic development and maintenance of cellular phenotype in adult animals. atRA is the activating ligand for the retinoic acid receptors (RARs) which form heterodimers with retinoid X receptors (RXRs) on the retinoic acid response element (RARE). Through activation of the RAR/RXRs nuclear receptors, atRA regulates the transcription of a large number of protein-coding genes and regulatory RNAs. Intracellular levels of atRA are controlled by the retinol signaling pathway (RSP) that regulates the biosynthesis and catabolism of atRA to maintain physiological levels. Chemicals that interfere with the RSP can cause abnormal intracellular levels of atRA and therefore are potential developmental toxicants. To assess compounds for the potential adverse effect on embryonic development through interfering with retinol signaling, a cell-based RARE luciferase reporter gene assay was used. C3RL4 cell line (OARSA/CFSAN/FDA, Laurel, MD) was used to screen Tox21 10K compound library for identifying inhibitors of the RSP.
Tox21 Assay Protocol Summary:
C3RL4 cells were seeded at 1,000/well in 4 uL of assay medium into white solid 1,536-well tissue culture plates (Greiner Bio-One North America Inc. Monroe, NC) using a Multidrop Combi (Thermo Scientific, Waltham, MA) dispenser. After incubation at 37 C and 5% CO2 for an overnight, 23 nL of compounds dissolved in DMSO, positive control or DMSO only were transferred by a Pintool station (Kalypsys, San Diego, CA). One ul of 1 uM (final concentration) of Retinol was added right after the compound addition by using a Flying Reagent Dispenser (FRD) (Aurora Discovery, San Diego, CA). After 6 hr incubation at 37 C and 5% CO2, 5 uL of Amplite Luciferase reagent (AAT Bioquest Inc. Sunnyvale, CA) was added to each assay plate using an FRD. Luminescence was quantified on a ViewLux plate reader (PerkinElmer, Waltham, MA) after 30 min incubation at room temperature.
% is set by controls: 0 for no effect and ±100 for the full control effect.

Compound	activity, negative = inhibition
O=C(O)CONC(=O)c1ccccc1	5.89%
C=CCCCCCCCCC(=O)OCCCC	-2.36%
CCC/C=C(\C=O)CC	-1.49%
CC(C)C[C@@H]1[C@H](c2ccccc2)OC(=O)N1CCCN1CCCCCC1	-1.45% [at 42.5 µM]
CCC(=O)CC	-3.41%
Cc1cc(C)c(C(=O)O)c(C)c1	5.86%
CNCCS(=O)(=O)O	-4.83%
C[C@H]1[C@@H](c2ccccc2)NC(=O)N1C	11.5%
O=C(CCCl)NCCc1ccccc1	38.6% [at 42.5 µM]
CCCC(CC)c1ccccc1 (stereo not given)	-6.56%
CCN(CC)CCN	24.9% [at 42.5 µM]
COC(=O)c1cc(Cl)cc(Cl)c1	2.79%
CC1=C(C(=O)O)N2C(=O)[C@@H](NC(=O)[C@H](N)c3ccccc3)[C@H]2SC1	-7.69% [at 42.5 µM]
CC(C)CO	0.329%
O=C(Cn1ccnc1[N+](=O)[O-])NCc1ccccc1	-3.4% [at 42.5 µM]
CCCCOC(=O)C(C)O (stereo not given)	0.427%
Cc1ccc(C(C)NC(=O)[C@@H](NC(=O)OC(C)C)C(C)C)cc1 (stereo not given in full)	13.9%
CN1CCOC(c2ccccc2)c2ccccc2C1 (stereo not given)	1.38% [at 42.5 µM]
O=C1NC(c2ccccc2)(c2ccccc2)C(=O)N1COP(=O)(O)O	13% [at 42.5 µM]
O=C(O)[C@H](O)c1ccccc1	-5.23% [at 42.5 µM]

Compound	activity, negative = inhibition
CC12CCC(C1)C(C)(C)C2O (stereo not given)	2.53%
C=CCSSCCC	7.85%
Cn1nnc2c(C(N)=O)ncn2c1=O	-8.45% [at 42.5 µM]
CCCCSCCCC	-7.78%
CN(C)CC/C=C1/c2ccccc2COc2ccc(CC(=O)O)cc21	3.32% [at 42.5 µM]
CC1(C)Cc2cccc(N)c2O1	5.52%
C/C(=C1\CCOC(=O)S1)N(C=O)Cc1cnc(C)nc1N	-6.07% [at 42.5 µM]
COc1cc(/C=C/C(N)=O)cc(OC)c1OC	-11.8% [at 42.5 µM]
CCCCCCCCCOC(=O)CCCCC(=O)OCCCCCCC	-14.5%
O=C(Cl)c1ccccc1[N+](=O)[O-]	18.9%
Cc1ccc(C(=O)O)cc1[N+](=O)[O-]	-0.0231%
O=NN(CCCl)C(=O)NC1CCCCC1	6.98% [at 42.5 µM]
CC(=O)N[C@@H](CO)C(=O)N[C@@H](CC(=O)O)C(=O)N[C@@H](CCCCN)C(=O)N1CCC[C@H]1C(=O)O (Ac-SDKP-OH)	1.34% [at 42.5 µM]
CCCC(=O)OCCC(C)CCC=C(C)C (stereo not given)	15.2%
CCCCC1CCC(O)CC1 (stereo not given)	-3%
CC(=O)OC(C)=O	39.5%
COc1ccc(CCO)cc1	2.58%
C=Cc1ccc(C(C)(C)C)cc1	-1.1%
CCCCCCCCCCCCCCCCCCOCCO	-13.7% [at 19 µM]
CCO	-1.32%
